Source: PubChem BioAssay
697 NFkB inh: lowers PMA/ionomycin-induced NF-kB signal in 697 B cells; 697 B-cell NF-kB luciferase reporter, 16 h; inhibition, % at 4 µM; actives 0.33% (n = 330,000); AID 435022; in the data active = inhibition above about 35%
esBAF inh: blocks esBAF chromatin remodeling in mouse ES cells. actives 2% (n = 350,000). Bmi1-luciferase knock-in reporter, 24 h; 100% = twice the neutral-well signal. reporter increase, % at 12.5 µM; in the data active = activation above about 40%; inconclusive = no clear call, values can overlap the other calls;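 also: a rise in the Bmi1 reporter signal indicates esBAF inhibition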
SMARCA2 activ: activators of SMARCA2 function. MG213 cells, MMTV-luciferase reporter, dexamethasone, overnight. activation, % at 9.1 µM. actives 1% (n = 370,000). AID 652017; in the data active = activation above about 7.8%
Gli-Sufu antag: Gli-Sufu pathway antagonism; actives 0.74% (n = 340,000); Sufu-KO-LIGHT fibroblasts, Gli luciferase reporter luminescence; inhibition, % at 5 µM;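 active = inhibition above about 55%, limit read from the data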
Jurkat NFkB inh: lowers PMA/ionomycin-induced NF-kB signal in Jurkat cells | PMA/ionomycin-induced NF-kB luciferase reporter, luminescence | inhibition, % at 4 µM | actives 0.53% (n = 330,000) | AID 435003; in the data active = inhibition above about 50%
esBAF Ring1 qPCR: confirmation of esBAF inhibitors: Ring1 de-repression in mouse ESCs. shares compounds with esBAF inh. mouse ESC E14, Ring1 mRNA RT-qPCR fold change. fold change at 33 µM. 550 tested, under 10 active;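 active = Ring1 gene expression raised more than 2-fold over untreated cells in both replicates at either tested dose; inconclusive = only one replicate above 2-fold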;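 also: Ring1 transcript normalised to actin housekeeping signal by TaqMan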
Fgf4 repress: esBAF inhibition confirmed by Fgf4 repression; Fgf4 expression fold change at 33 µM; mouse ESC E14, Fgf4 mRNA qPCR fold change; active compounds read low; AID 743177; actives 4% (n = 550); shares compounds with esBAF inh;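 active = Fgf4 expression under 0.8 fold of control in both repeat measurements at one or both tested doses; inconclusive = under 0.8 fold in just a single repeat measurement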;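 also: Fgf4 transcript normalised to actin in duplex TaqMan qPCR; cells exposed to compound for 24 h before lysis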
Bmi1 derepress: esBAF inhibition confirmed by Bmi1 de-repression. shares compounds with esBAF inh. mouse ESE14 ES cells, Bmi1 mRNA qPCR fold; active compounds read high. 550 tested, under 10 active. AID 743180. fold change at 33 µM;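 active = Bmi1 expression fold change above 6 at either tested concentration, seen in replicate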;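 also: higher fold means more Bmi1 de-repression and stronger esBAF inhibition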
A549 cytotox: cytotoxicity in A549 cells; cell viability change % (negative = cytotoxic), % at 25 µM, hits read low; shares compounds with esBAF inh; 550 tested, under 10 active; plate reader; call rule not given here
HepG2 tox SP: cytotoxicity in HepG2 cells | AID 743189 | plate reader; active compounds read low | activity change, negative = inhibition, % at 25 µM | actives 4% (n = 550) | shares compounds with esBAF inh; in the data active = activity change below about -50%
HEK293 cytotox SP: HEK293 cell cytotoxicity at single point; shares compounds with esBAF inh; plate reader; activity change, negative = inhibition, % at 25 µM, hits read low; actives 3% (n = 550); in the data active = activity change below about -38%, passing the limit was not always enough
A number is an active result; . = inactive; ? = inconclusive; / = no result shown. A selection: hits, their analogues and other compounds. The true share with any hit is near 3.3%.

SMILES	697 NFkB inh	esBAF inh	SMARCA2 activ	Gli-Sufu antag	Jurkat NFkB inh	esBAF Ring1 qPCR	Fgf4 repress	Bmi1 derepress	A549 cytotox	HepG2 tox SP	HEK293 cytotox SP
COc1cccc(N2CCN(C(=O)c3ccc4nc(N5CCCCC5)sc4c3)CC2)c1	.	63.6	.	.	.	.	?	.	.	.	.
O=C(NCC[C@@H]1CC[C@H](NS(=O)(=O)c2cccc(F)c2)[C@H](CO)O1)C1CC1	/	.	/	/	/	/	/	/	/	/	/
Cc1ccc(NC(=O)COC(=O)c2c(C)nn(-c3ccccc3)c2C)cc1	.	.	.	.	.	/	/	/	/	/	/
O=C(c1ccc(Cl)cc1)c1cnc(-c2ccc(Cl)cc2)s1	.	63	.	.	.	.	.	.	.	.	.
COC(=O)c1c(-c2ccc(OC)cc2)sc2ccc(-c3ccc4c(c3)OCO4)cc12	.	.	.	.	.	/	/	/	/	/	/
COc1cc(C(=O)Nc2cc(-c3ccccc3)[nH]n2)cc(OC)c1OC	.	.	.	.	.	/	/	/	/	/	/
Cc1ccnc(NC(=O)c2ccc3c(c2)C(=O)N(CC(C)C)C3=O)c1	.	74	.	.	.	.	.	.	.	.	.
O=C1CCCc2c1sc1nc3n(c(=O)c21)CCCCC3	.	68	.	.	.	.	.	.	.	-62	.
COc1ccccc1N1C(=O)S/C(=C\c2ccc(C)s2)C1=O	.	73	.	.	.	.	?	.	.	.	.
Cc1csc(-c2ccc3cc(Cl)cc(Cl)c3n2)n1	/	71	.	/	/	.	.	.	.	.	.
COc1ccc(N2CC(C(=O)N/N=C/c3ccccc3)CC2=O)cc1 (configuration not stated)	.	.	.	.	.	/	/	/	/	/	/
Cc1csc(SCCN2C(=O)c3ccccc3C2=O)n1	.	65	.	.	.	.	.	.	.	.	.
Clc1ccccc1C=NNc1ccccn1	/	98	.	.	/	.	.	.	.	.	.
OC(c1ccccc1)c1nc(-c2ccc3c(c2)OCO3)cs1 (configuration not stated)	/	61.0	.	/	/	.	.	.	.	.	.
c1ccc2c(c1)-c1nc3ccccc3cc1C2N1CCCCC1 (configuration not stated)	/	/	.	/	/	/	/	/	/	/	/
Cc1ccc(Nc2nc(Cl)nc(NC(C)(C)C)n2)cc1	.	76.7	.	.	.	.	?	.	.	.	.
Oc1ccc(Cl)cc1N=Nc1ccccc1	.	.	.	.	.	/	/	/	/	/	/
COc1ccc(-n2nc(C(=O)NCC(=O)N3CCN(c4ccc(F)cc4)CC3)c3ccccc3c2=O)c(OC)c1	.	.	.	.	.	/	/	/	/	/	/
CC=Cc1ccc2n(c1=O)C[C@H]1[C@H](CO)[C@@H](C(=O)N(C)C)[C@@H]2N1CC1CCCCC1 (mixture of isomers)	/	.	/	/	/	/	/	/	/	/	/
c1ccc(-c2nnc3oc(-c4cccs4)nn23)cc1	/	166	.	/	/	.	?	.	.	.	.
C=CCn1c(O)c(C=Nc2ccccc2)sc1=S	.	67.8	.	.	.	.	.	.	.	.	.
CN(C)c1ccc(C=NN2CCCCCC2)cc1	/	75	.	.	/	.	.	.	.	.	.
COc1ccc(S(=O)(=O)N(C)C[C@H]2Oc3ccc(NC(=O)Cn4cnnn4)cc3CC(=O)N([C@H](C)CO)C[C@H]2C)cc1	/	.	/	/	/	/	/	/	/	/	/
Cc1ccc(OCC(O)Cn2c(=N)n(Cc3ccccc3)c3ccccc32)cc1 (configuration not stated)	.	.	.	.	.	/	/	/	/	/	/
Clc1ccc(-c2nc(Cc3ccccc3)no2)cc1	.	70	.	.	.	.	.	.	.	.	.
SMILES	697 NFkB inh	esBAF inh	SMARCA2 activ	Gli-Sufu antag	Jurkat NFkB inh	esBAF Ring1 qPCR	Fgf4 repress	Bmi1 derepress	A549 cytotox	HepG2 tox SP	HEK293 cytotox SP
Nc1c(Cl)cc(N=Nc2ccccc2)cc1Cl	/	58	.	.	/	.	.	.	.	-91	.
COCCNC(=O)C[C@H]1C[C@H]2c3cc(NC(=O)Nc4ccc(F)cc4)ccc3O[C@H]2[C@H](CO)O1	/	.	/	/	/	/	/	/	/	/	/
COc1cc(CNc2ccc(S(N)(=O)=O)cc2)ccc1OCc1ccccc1F	/	96.0	.	.	/	.	.	.	.	.	.
Cc1ccc(S(=O)(=O)N(C)C[C@H]2Oc3c(NS(=O)(=O)c4ccc(Cl)cc4)cccc3C(=O)N([C@@H](C)CO)C[C@@H]2C)cc1	/	.	/	/	/	/	/	/	/	/	/
C[C@@H]1CN([C@H](C)CO)C(=O)Cc2cc(NS(C)(=O)=O)ccc2O[C@H]1CN(C)Cc1ccc2c(c1)OCO2	/	.	/	/	/	/	/	/	/	/	/
CC(C)NC(=O)Nc1cccc2c1O[C@H](CN(C)S(=O)(=O)c1cn(C)cn1)[C@@H](C)CN([C@H](C)CO)C2=O	/	.	/	/	/	/	/	/	/	/	/
COc1cccc(C(=O)Nc2ccncc2)c1	.	/	/	/	.	/	/	/	/	/	/
O=C(C[C@@H]1CC[C@@H]2[C@H](COC[C@@H](O)CN2C(=O)c2ccc3c(c2)OCO3)O1)NC1CCCC1	/	.	/	/	/	/	/	/	/	/	/
COc1cc(NC(=O)c2c(OC)cccc2OC)ccc1NC(=O)c1cc2ccccc2o1	.	?	.	.	.	/	/	/	/	/	/
COC(=O)CN(C)C(=O)c1ccc2nc(Cc3cccc(Cl)c3)oc2c1	.	66	.	.	.	.	.	.	.	.	.
COc1cccc(NC(=O)N[C@@H]2CC[C@H](CC(=O)N3CCOCC3)O[C@H]2CO)c1	/	.	/	/	/	/	/	/	/	/	/
COc1cccc(NC(=O)C(=O)NCCC2CCCCN2S(=O)(=O)c2cccs2)c1 (configuration not stated)	.	60	.	.	.	.	.	.	.	.	.
C[C@@H]1CN([C@@H](C)CO)C(=O)c2cc(C#CCN(C)C)cnc2O[C@H]1CN(C)Cc1ccccn1	/	.	/	/	/	/	/	/	/	/	/
CC(C)c1ccc(NC(=O)c2cccnc2)cc1	.	85	.	.	.	.	.	.	.	.	.
O=C(Nc1nccs1)C(=O)c1c[nH]c2ccccc12	.	68	.	.	.	.	.	.	.	.	.
COc1ccc(C2CC2/C(=N/OC(=O)c2cccs2)c2ccccc2)cc1 (configuration not stated)	.	68	.	.	.	.	.	.	.	.	.
O=C(CCN1CCCCC1)N[C@H]1CC[C@@H](CCNS(=O)(=O)c2ccc(F)cc2)O[C@H]1CO	/	.	/	/	/	/	/	/	/	/	/
Cc1ccc(O)c(NC(=O)c2ccc3c(c2)C(=O)N(CC(C)C)C3=O)c1	.	57	.	.	.	.	.	.	.	.	.
